An excerpt weighted towards active compounds, which were near 5.9% of everything screened.
TrxR1 inh – inhibitors of rat thioredoxin reductase 1 | O89049 | recombinant rTrxR1, NADPH fluorescence consumption, selenite substrate | Potency, µM (highest dose often 114 µM), without a hit: top-dose activity change, negative = inhibition, most hits filed as inhibitors | 390,000 tested, 1% active | AID 588453; also: potency is read from the fitted curve at half-maximal effect; nearly all actives have a fitted effect of over 65% in size
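Rat TrxR1 (90 nM in the dispensed reagent) was pre-reduced with 400 uM NADPH for 5 min at room temperature, then incubated with compound for 15 min. After 400 uM selenite was added, NADPH fluorescence (Ex 340/Em 450 nm) was followed for 8 min.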
RORgamma inh – blocks mouse ROR gamma transcriptional activity. 310,000 tested, 5.4% active. AID 2551. Potency, µM (top dose mostly 53.6 µM), for inactives: at the highest dose activity change, negative = inhibition, actives largely listed as inhibitors. P51450. Drosophila S2 Gal4-RORgamma UAS-luciferase reporter, 20 h; also: potency is read from the fitted curve at half-maximal effect; nearly all actives have a fitted effect of over 60% in size
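A Gal4/UAS one-hybrid system in insect cells: metallothionein-promoter Gal4–ROR gamma fusion plus Photinus luciferase reporter. Copper sulfate 700 uM final, 20 hr ambient incubation, luminescent detection after 10 min with reagent.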
Gal4-VP16 FLuc – inhibits Gal4-VP16 luciferase reporter, ROR gamma counter-screen; AID 2546; Potency, µM (series often up to 53.6 µM), for the others: top-dose activity, negative = inhibition, hits mostly inhibitors; 310,000 tested, 3.5% active; Drosophila S2 Gal4-VP16 UAS-luciferase, luminescence, 20 h;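 also: Gal4-VP16 expression switched on by copper sulfate through the metallothionein promoter; potency is read from the fitted curve at half-maximal effect; nearly all actives have a fitted effect of over 50% in size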
GALK inhibitor – galactokinase (human) inhibition; Potency, µM (series often up to 57.5 µM), inactives show at the top dose activity change, negative = inhibition, hits mostly inhibitors; Purified GALK, Kinase-Glo residual ATP luminescence; 270,000 tested, 0.007% active; AID 1868; P51570; also: potency is read from the fitted curve at half-maximal effect
Target sequence (P51570 whole entry, looked up): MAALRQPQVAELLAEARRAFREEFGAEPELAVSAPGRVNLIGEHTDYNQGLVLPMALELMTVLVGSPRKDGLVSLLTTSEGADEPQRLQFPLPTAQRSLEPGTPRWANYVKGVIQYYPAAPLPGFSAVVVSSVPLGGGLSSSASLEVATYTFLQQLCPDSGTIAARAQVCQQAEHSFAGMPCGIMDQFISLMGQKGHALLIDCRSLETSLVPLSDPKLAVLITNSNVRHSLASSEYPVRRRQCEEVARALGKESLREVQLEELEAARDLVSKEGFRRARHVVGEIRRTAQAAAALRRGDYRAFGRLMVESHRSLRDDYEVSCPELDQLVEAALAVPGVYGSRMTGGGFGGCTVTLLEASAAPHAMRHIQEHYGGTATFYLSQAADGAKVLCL
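Galactose (100 uM) and ATP (35 uM) were turned over by 5 nM GALK for 1 h at RT. Kinase-Glo Plus then converted the remaining ATP into a luminescent signal.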
TrxR1 substrate – rat thioredoxin reductase 1 substrate activity | purified TrxR1 substrate turnover, NADPH consumption readout | Potency, µM (highest dose often 114 µM), inactives show top-dose activity change, negative = substrate turnover | 390,000 tested, 0.01% active; also: potency is read from the fitted curve at half-maximal effect; nearly all actives have a fitted effect of over 50% in size
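Rat TrxR1, dispensed at 90 nM, was prereduced with 400 uM NADPH (final) for 5 min at ~22 deg C, then incubated with compound 15 min before 400 uM selenite. A first-read NADPH fluorescence drop versus no-compound background flagged substrates.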
FBPA coupling cs – coupling enzyme interference in Giardia aldolase counter-screen; coupling enzyme system counterscreen, AmpLite Red fluorescence; activity change, negative = inhibition, % at 58.2 µM, hits read low; 290,000 tested, 0.67% active; in the data active = activity change below about -30%
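Counterscreen of the coupled detection system alone, without aldolase: glyceraldehyde-3-phosphate coupling enzymes plus AmpLite Red readout. Compounds at 57.5 uM final, 10 min RT preincubation, 20 min RT reaction, fluorescence 525/598 nm.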
The depositor's hits bear a star; u = inconclusive; x = not tested or not shown; [ ] = another dose, or the depositor's remark. Unless noted, calls follow the shape of the dose curve; as a rule, active = well fitted curve in the direction sought with a large enough effect; inconclusive = small, poorly fitted or top-dose-only effect, or another doubt; inactive = no such curve, though single readings can be large; an effect the other way counts as inactive or inconclusive. % is scaled to controls: 0 for no effect and ±100 for the full control effect.

SMILES | TrxR1 inh | RORgamma inh | Gal4-VP16 FLuc | GALK inhibitor | TrxR1 substrate | FBPA coupling cs
Cc1cc(S(=O)(=O)NCc2ccncc2)c(C)cc1Br | -9.4% | -24.9% | 10µM* | 3.1% | -13.0% | x
CCC(CC)NC(=O)c1cc2c(C)nn(Cc3ccccc3Cl)c2s1 | 17.3%[11.4 µM] | 11.3% | 4.2% | -0.5% | -10.9%[11.4 µM] | -0.6
Cc1cc2nc3n(c2cc1C)CCCN3 | 15.9%[2.29 µM] | 1.58µM* | -10.0% | -0.2% | 0.1% | 0.8
Cc1ccc(C(=O)OCC(=O)NCc2cccs2)c(C)c1 | 13.0% | 11.0% | -2.2% | 11.7% | -2.3% | 0.6
CC(C)CNC(=S)NC1CC2CCC(C1)N2Cc1ccccc1 (stereo unspecified) | -0.2% | 10µM* | u | 0.1% | 5.4% | -1.0
O=C(N/N=C/C1CCCCC1)c1cc(Cl)ccc1O | 16.6%[57.1 µM] | 12.6µM* | -14.4% | -3.1% | 58.2% | 1.0
Cc1ccc(C(=O)Nc2ncn[nH]2)cc1 | 10.5%[57.1 µM] | u | 12.6µM* | -0.9% | 7.9%[57.1 µM] | -0.1
CCOc1ccc(C(=O)N/N=C/c2ccccc2[N+](=O)[O-])cc1 | -33.3% | -33.4% | u | x | -25.4% | 1.1
Cc1cccc(N=C2NC(=O)/C(=C/C=C/c3ccco3)S2)c1C | u | -5.3% | -13.3% | 0.4% | -15.9% | 0.2
S=C(NCc1ccccc1)NCc1ccc(Cl)cc1 | 22.7% | u | u | 6.6% | -0.4% | x
COc1ccc(NC(=S)NCc2cccs2)cc1OC | u | 12.6µM* | -11.0% | 0.0% | 2.1% | 0.9
CCOC(=O)C(=Cc1ccc(-n2cncn2)cc1)C(=O)OCC | 22.4µM* | u | -93.1% | 0.1% | 4.5% | 0.9
O=C(NC1=NCCS1)c1cccc2ccccc12 | 29.4%[57.1 µM] | 11.2µM* | 20.7%[10 µM] | -0.3% | 8.3%[57.1 µM] | 2.0
COc1ccc(S(=O)(=O)N2CCCC(C(=O)NCc3ccccc3)C2)cc1 (stereo unspecified) | 2.3% | u | -13.6% | 0.8% | -3.2% | -1.5
CCC(NC(=S)NCc1ccc(F)cc1)c1ccc(C)cc1 (stereo unspecified) | 7.8% | 2.82µM* | 3.16µM* | -2.8% | -5.1% | -3.4
Cc1ccc(C(Nc2ccccn2)c2ccc3cccnc3c2O)cc1 (stereo unspecified) | u | x | x | x | 1.2% | x
COCCn1c(C)cc(C2=NNC(=Nc3ccccc3)SC2)c1C | -19.6% | -2.9% | 4.9% | -0.7% | -8.1% | 0.2
COCCNC(=O)C(NC(=O)C1CCCCC1)C(C)C (stereo unspecified) | 12.4% | 0.5% | 4.0% | -1.0% | 8.2% | -0.3
Cc1ccc(S(=O)(=O)N(C)C)cc1NC(=S)N1CCc2ccccc21 | -0.8% | 10µM* | -0.4% | 14.8% | 1.6% | -1.4
COc1ccc(-c2c(C)[nH]n3c(=O)c(Cc4ccccc4)c(C)nc23)cc1OC | 4.4% | 3.55µM* | u | 0.8% | 3.2% | 7.3
O=C(Nc1cc(Cl)ccc1Cl)c1ccco1 | 7.9%[57.1 µM] | 31.7% | 4.4% | -0.4% | 5.2%[57.1 µM] | 2.3
CC1(C(=O)NC(=S)N(CCC#N)c2ccccc2)CC1(Cl)Cl (stereo unspecified) | -15.7% | 12.6µM* | u | 1.2% | -9.6% | 1.4
COc1ccc(CCNC(=O)/C(C#N)=C2\N=C(NC(=O)c3ccco3)c3ccccc32)cc1 | -9.2% | 18.6% | -19.3% | -0.8% | -4.3% | 0.4
O=C(Oc1ccc([N+](=O)[O-])cc1)c1cncc(Br)c1 | 17.8µM* | 8.8% | -0.6% | 1.2% | 3.5% | 4.7
CCOc1ccc(OCC)c(NC(=O)C2CCN(S(=O)(=O)c3cccnc3)CC2)c1 | 14.3%[57.1 µM] | -25.4% | 0.9% | 0.3% | 7.3%[57.1 µM] | 1.4
CN1/C(=C\C(=O)c2cccnc2)C(C)(C)c2ccccc21 | -3.3% | 18.0% | 21.8% | -0.4% | -6.3% | -0.2
Cc1cccc(OCCn2c(NC(=O)c3ccco3)nc3ccccc32)c1 | -15.8% | 1.41µM* | 2µM* | -2.7% | 0.4% | -4.7
C[C@H]1CN([C@@H](C)CO)C(=O)c2cc(NC(=O)C3CCCCC3)ccc2O[C@H]1CN(C)CC1CCCCC1 | 2.0% | x | x | x | 3.9% | x
Cc1ccc2nc(NC(=O)c3ccccc3F)sc2c1 | 30.6%[57.1 µM] | 1.26µM* | 7.08µM* | 6.0% | 39.7%[57.1 µM] | 0.2
CCOC(=O)Cn1cc(C#N)c2ccccc21 | 6.6%[57.1 µM] | 23.3% | 3.4% | 11.0% | 3.0%[57.1 µM] | -2.3

Screening results (PubChem BioAssay)
